# Molecular target: NF-kB p65/p50 heterodimer (Homo sapiens, UniProt Q04206;P19838 Q04206:1-551,P19838:1-433)
# Assay: EMSA; competition against labelled probe 113/114
# Details: protein: extract; tags: nuclear extract of LPS-stimulated THP-1 cells; dsDNA, one strand shown; PS at the 4 most 3' linkages of both strands
# From the text: The EMSA assay was employed to characterize oligonucleotide decoys for the NF-κB transcription factor. […] Using the above modified oligonucleotides to compete for binding for the above-mentioned NF-κB family members, it was possible to compare the binding affinity of these oligonucleotides against the high affinity radiolabeled probe and each other. This assay has also enabled the design of a decoy which selectively binds particular members of the NF-κB family. By using increasing concentrations of various oligonucleotides, it was observed that, by deleting or changing targeted residues in the binding site, it was possible to specifically decrease the binding of the decoy molecule to p50/p50 homodimers, while retaining the affinity for p65/p50 and cRel/p50 heterodimers.
# The NF-κB gel shift assays (EMSA) were performed as follows. A double-stranded oligonucleotide containing a consensus NF-κB binding site (5′ […].GGC 3′) (SEQ ID NO: 26) was end-labeled with γ³²P-ATP using T4 Polynucleotide Kinase (Promega). […] The dried gels were imaged and quantitated using a Typhoon 8600 Phosphorlmager (Amersham) and ImageQuant software. […]
# Sequence of NF-kB p65/p50 heterodimer (Q04206 whole entry, chain 1 of 2): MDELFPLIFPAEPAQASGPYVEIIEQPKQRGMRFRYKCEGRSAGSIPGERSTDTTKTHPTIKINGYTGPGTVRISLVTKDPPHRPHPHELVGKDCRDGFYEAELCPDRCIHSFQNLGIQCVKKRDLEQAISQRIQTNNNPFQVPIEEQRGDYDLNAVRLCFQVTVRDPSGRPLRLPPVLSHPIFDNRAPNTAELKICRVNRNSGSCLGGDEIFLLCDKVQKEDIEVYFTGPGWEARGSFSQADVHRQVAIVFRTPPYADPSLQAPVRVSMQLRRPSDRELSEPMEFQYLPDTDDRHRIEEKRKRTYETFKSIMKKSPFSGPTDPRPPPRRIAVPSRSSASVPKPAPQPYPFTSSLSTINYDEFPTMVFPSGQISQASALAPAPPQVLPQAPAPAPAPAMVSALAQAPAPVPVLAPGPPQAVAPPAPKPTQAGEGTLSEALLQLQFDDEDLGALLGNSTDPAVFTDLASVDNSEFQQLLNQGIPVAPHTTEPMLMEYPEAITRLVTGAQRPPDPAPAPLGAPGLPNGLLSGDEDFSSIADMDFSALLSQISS
# Sequence of NF-kB p65/p50 heterodimer (P19838 1-433, chain 2 of 2): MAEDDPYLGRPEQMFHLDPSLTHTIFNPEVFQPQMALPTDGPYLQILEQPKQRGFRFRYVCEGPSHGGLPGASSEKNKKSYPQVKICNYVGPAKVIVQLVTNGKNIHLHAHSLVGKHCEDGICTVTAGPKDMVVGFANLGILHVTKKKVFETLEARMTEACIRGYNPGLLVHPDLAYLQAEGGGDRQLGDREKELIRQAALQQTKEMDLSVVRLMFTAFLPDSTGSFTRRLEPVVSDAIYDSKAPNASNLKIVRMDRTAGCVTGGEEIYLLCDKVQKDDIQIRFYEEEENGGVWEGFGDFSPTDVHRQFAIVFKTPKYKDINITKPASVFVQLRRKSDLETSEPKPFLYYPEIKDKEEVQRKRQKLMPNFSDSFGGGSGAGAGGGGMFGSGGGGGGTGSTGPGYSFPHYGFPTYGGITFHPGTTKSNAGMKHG
sequence,measurement,value
AGTTGAGGACTTTCCAGGC,IC50,85 fold molar excess
